# Results filed as inconclusive are left out. A call without a number means that no potency is given here. Calls of active or inactive are those of the source. The call rests on the fitted dose curve; in most records, active means well fitted inhibition curve with a large enough effect; inconclusive means small, poorly fitted or top-dose-only effect; inactive means flat fitted curve, though single readings scatter.
# Tested on: TAB113
# Assay: qHTS profiling for inhibitors of Plasmodium falciparum proliferation (AID 504749); further: nearly all actives have a fitted effect of over 60% in size
# Conditions: P. falciparum in erythrocytes, SYBR Green DNA, 72 h; series mostly up to 28.7 µM
# Outline: (§1)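 Three-day growth assay of blood-stage parasites in erythrocytes (0.3% parasitemia, 2.5% hematocrit) at 37 C, 5% CO2, quantified by SYBR Green DNA staining after overnight detergent lysis.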
# Potency means the concentration at half of the fitted maximal effect.
row,SMILES,Potency
1,CCCCC(CC)COS(=O)(=O)O (stereo not given),inactive
2,CC1(O)CCC(C(C)(C)O)CC1 (stereo not given),inactive
3,CCCCCCOC(=O)c1cccnc1,inactive
4,FC(F)(F)COCC(F)(F)F,inactive
5,CCCCCCCCCCCC(=O)N(CCO)CCO,inactive
6,O=P(O)(O)OC[C@H]1O[C@](O)(COP(=O)(O)O)[C@@H](O)[C@@H]1O,inactive
7,COc1cc(S(C)=O)ccc1-c1nc2ncccc2[nH]1 (stereo not given),inactive
8,O=c1[nH]c(=O)n([C@H]2C[C@H](O)[C@@H](CO)O2)cc1/C=C/Br,inactive
9,CC(=O)[C@H]1CC[C@H]2[C@@H]3C=CC4=CC(=O)CC[C@@]4(C)[C@H]3CC[C@]12C,inactive
10,NC(N)=O,inactive
11,CCC(C(=O)NC(N)=O)c1ccccc1 (stereo not given),inactive
12,CC(CCc1ccc(O)cc1)NCC(O)c1ccc(O)cc1 (stereo not given),inactive
13,Nc1nccs1,inactive
14,NC(=S)NS(=O)(=O)c1ccc(N)cc1,inactive
15,O=C(OCc1ccccc1)c1ccc(O)cc1,inactive
16,CC1C(=O)CC2C3(C)CCC2(C(C)C(=O)O)C(=O)C13 (stereo not given),inactive
17,O=C(NNCS(=O)(=O)O)c1ccncc1,inactive
18,CC(=O)Nc1ccc(OC(C)=O)cc1,inactive
19,CC/C(=C(/CC)c1ccc(OP(=O)(O)O)cc1)c1ccc(OP(=O)(O)O)cc1,inactive
20,OC[C@H]1O[C@@](CO)(O[C@H]2O[C@H](CO)[C@@H](O)[C@H](O)[C@H]2O)[C@@H](O)[C@@H]1O,inactive

row,SMILES,Potency
1,[O-][N+](=Nc1ccccc1)c1ccccc1,inactive
2,NC(=O)[C@H]1O[C@@H](O)[C@H](O)[C@@H](O)[C@@H]1O,inactive
3,CC(C)CCC[C@@H](C)[C@H]1CC[C@H]2[C@@H]3CC[C@@H]4C[C@H](O)CC[C@]4(C)[C@H]3CC[C@]12C,inactive
4,ClC(Cl)Cl,inactive
5,FC(F)(F)C(F)(F)C(F)(F)C(F)(F)C(F)(F)F,inactive
6,CC(CC=O)CCCC(C)(C)O (stereo not given),inactive
7,CC(C)[C@H](N)C(=O)OCC(CO)OCn1cnc2c(=O)[nH]c(N)nc21 (stereo not given in full),inactive
8,CC(C)CCC[C@@H](C)[C@H]1CC[C@H]2[C@@H]3CC=C4C[C@@H](O)CC[C@]4(C)[C@H]3CC[C@]12C,inactive
9,CC(C)c1ncc([N+](=O)[O-])n1C,inactive
10,CCCc1ccc(C(=O)O)cc1,inactive
11,C=CC(=O)O,inactive
12,COC(=O)CC[C@H](N)C(=O)O,inactive
13,CN1C(=O)C[C@@H](C(=O)N[C@@H](Cc2cnc[nH]2)C(=O)N2CCC[C@H]2C(N)=O)NC1=O,inactive
14,Cc1ncc(C[n+]2csc(CCOP(=O)(O)O)c2C)c(N)n1,inactive
15,O=C(O)COc1ccccc1/C=N/NC(=O)c1ccncc1,inactive
16,O=C(/C=C/c1cccc(F)c1)NC1CC1,inactive
17,CC(C)(Oc1ccc(C2CCCc3ccccc32)cc1)C(=O)O (stereo not given),inactive
18,O=C(O)[C@H]1C(=CCO)O[C@H]2CC(=O)N12,inactive
19,CN=C1C=CC(=C(c2ccc(N(C)C)cc2)c2ccc(N(C)C)cc2)C=C1,891 nM (active)
20,CO,inactive

# Tested on: TAB165
# Assay: as above
# Conditions: P. falciparum in erythrocytes, SYBR Green DNA, 72 h; series mostly up to 28.7 µM
# Outline: as §1
row,SMILES,Potency
1,CCCCC(CC)COS(=O)(=O)O (stereo not given),inactive
2,CC1(O)CCC(C(C)(C)O)CC1 (stereo not given),inactive
3,CCCCCCOC(=O)c1cccnc1,inactive
4,FC(F)(F)COCC(F)(F)F,inactive
5,CCCCCCCCCCCC(=O)N(CCO)CCO,inactive
6,O=P(O)(O)OC[C@H]1O[C@](O)(COP(=O)(O)O)[C@@H](O)[C@@H]1O,inactive
7,COc1cc(S(C)=O)ccc1-c1nc2ncccc2[nH]1 (stereo not given),inactive
8,O=c1[nH]c(=O)n([C@H]2C[C@H](O)[C@@H](CO)O2)cc1/C=C/Br,inactive
9,CC(=O)[C@H]1CC[C@H]2[C@@H]3C=CC4=CC(=O)CC[C@@]4(C)[C@H]3CC[C@]12C,inactive
10,NC(N)=O,inactive
11,CCC(C(=O)NC(N)=O)c1ccccc1 (stereo not given),inactive
12,CC(CCc1ccc(O)cc1)NCC(O)c1ccc(O)cc1 (stereo not given),inactive
13,Nc1nccs1,inactive
14,NC(=S)NS(=O)(=O)c1ccc(N)cc1,inactive
15,O=C(OCc1ccccc1)c1ccc(O)cc1,inactive
16,CC1C(=O)CC2C3(C)CCC2(C(C)C(=O)O)C(=O)C13 (stereo not given),inactive
17,O=C(NNCS(=O)(=O)O)c1ccncc1,inactive
18,CC(=O)Nc1ccc(OC(C)=O)cc1,inactive
19,CC/C(=C(/CC)c1ccc(OP(=O)(O)O)cc1)c1ccc(OP(=O)(O)O)cc1,inactive
20,OC[C@H]1O[C@@](CO)(O[C@H]2O[C@H](CO)[C@@H](O)[C@H](O)[C@H]2O)[C@@H](O)[C@@H]1O,inactive

row,SMILES,Potency
1,[O-][N+](=Nc1ccccc1)c1ccccc1,inactive
2,NC(=O)[C@H]1O[C@@H](O)[C@H](O)[C@@H](O)[C@@H]1O,inactive
3,CC(C)CCC[C@@H](C)[C@H]1CC[C@H]2[C@@H]3CC[C@@H]4C[C@H](O)CC[C@]4(C)[C@H]3CC[C@]12C,inactive
4,ClC(Cl)Cl,inactive
5,FC(F)(F)C(F)(F)C(F)(F)C(F)(F)C(F)(F)F,inactive
6,CC(CC=O)CCCC(C)(C)O (stereo not given),inactive
7,CC(C)[C@H](N)C(=O)OCC(CO)OCn1cnc2c(=O)[nH]c(N)nc21 (stereo not given in full),inactive
8,CC(C)CCC[C@@H](C)[C@H]1CC[C@H]2[C@@H]3CC=C4C[C@@H](O)CC[C@]4(C)[C@H]3CC[C@]12C,inactive
9,CC(C)c1ncc([N+](=O)[O-])n1C,inactive
10,CCCc1ccc(C(=O)O)cc1,inactive
11,C=CC(=O)O,inactive
12,COC(=O)CC[C@H](N)C(=O)O,inactive
13,CN1C(=O)C[C@@H](C(=O)N[C@@H](Cc2cnc[nH]2)C(=O)N2CCC[C@H]2C(N)=O)NC1=O,inactive
14,Cc1ncc(C[n+]2csc(CCOP(=O)(O)O)c2C)c(N)n1,inactive
15,O=C(O)COc1ccccc1/C=N/NC(=O)c1ccncc1,inactive
16,O=C(/C=C/c1cccc(F)c1)NC1CC1,inactive
17,CC(C)(Oc1ccc(C2CCCc3ccccc32)cc1)C(=O)O (stereo not given),inactive
18,O=C(O)[C@H]1C(=CCO)O[C@H]2CC(=O)N12,inactive
19,CN=C1C=CC(=C(c2ccc(N(C)C)cc2)c2ccc(N(C)C)cc2)C=C1,891 nM (active)
20,CO,inactive
